A short description of experiment [1]: qHTS assay to identify small molecule antagonists of the glucocorticoid receptor (GR) signaling pathway - cell viability counter screen (AID 720693; further: nearly all actives have a fitted effect of over 55% in size). (In qHTS, concentration-response curves come from the screen itself.)
The nature of experiment [2]: qHTS assay to identify small molecule antagonists of the androgen receptor (AR) signaling pathway - cell viability counter screen (AID 743033; further: nearly all actives have a fitted effect of over 45% in size).
Experiment [3] in a line: qHTS assay to identify small molecule antagonists of the thyroid receptor (TR) signaling pathway - cell viability counter screen (AID 743064). Further: nearly all actives have a fitted effect of over 50% in size. Summed up: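 Compounds were tested on GH3.TRE-Luc cells in the presence of T3 at 1 nM final. Following 23.5 h at 37 °C, cell viability was quantified by CellTiter-Fluor.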
Experiment [4] in a line: qHTS assay for identifying genotoxic compounds that show differential cytotoxicity against isogenic chicken DT40 cell lines with known DNA damage response pathways - Rev3 mutant cell line (AID 743014). Further: nearly all actives have a fitted effect of over 55% in size. Further: potency means the concentration at half of the fitted maximal effect.
Experiment [5] can be described thus: qHTS assay for identifying genotoxic compounds that show differential cytotoxicity against isogenic chicken DT40 cell lines with known DNA damage response pathways - Rad54/Ku70 mutant cell line (AID 743015). Further: nearly all actives have a fitted effect of over 60% in size. Further: potency means the concentration at half of the fitted maximal effect.
Experiment [6] is described as follows: qHTS assay for identifying genotoxic compounds that show differential cytotoxicity against isogenic chicken DT40 cell lines with known DNA damage response pathways - wild type cell line (AID 743012). Further: nearly all actives have a fitted effect of over 60% in size. Further: potency means the concentration at half of the fitted maximal effect. In outline:
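Viability of DNA repair-proficient chicken DT40 cells was assessed by CellTiter-Glo luminescence following 40 h compound exposure at 37 C/5% CO2.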

Experiment [7] has as its target Androgen receptor (Homo sapiens) (UniProt P10275). The experiment in a line: qHTS assay to identify small molecule agonists of the androgen receptor (AR) signaling pathway (AID 743036; active means well fitted activation curve with a large enough effect in the signal ratio in the repeat runs, with a control signal flat, not every such curve was filed as active; the % refers to the signal ratio). Summed up: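 Beta-lactamase under UAS control, stably integrated in HEK293 GripTite cells, reports receptor activation. After 16 h compound treatment, cells received FRET substrate for 2 h at room temperature before fluorescence reading.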

For experiment [8] the target is unchanged. Kind of experiment: qHTS assay to identify small molecule agonists of the androgen receptor (AR) signaling pathway using the MDA cell line (AID 743040; further: nearly all actives have a fitted effect of over 20% in size). Summed up:
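Testing was done with the MDA-kb2 AR-luc line, a human breast carcinoma stably transfected with MMTV-luciferase containing AR and GR response elements. Cells were exposed 16 h at 37C before ONE-Glo luminescence detection.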

Experiment [9] can be described thus: qHTS assay to identify small molecule antagonists of the androgen receptor (AR) signaling pathway using the MDA cell line - cell viability counter screen (AID 743041; further: nearly all actives have a fitted effect of over 45% in size). Summed up: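 Compound exposure lasted 16 h at 37C in MDA-kb2 AR-luc cells stimulated with R1881. Protease-based CellTiter-Fluor reagent was applied for the final 30 min and fluorescence measured.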

Experiment [10] concerns the target Androgen receptor (Homo sapiens) (UniProt P10275). Kind of experiment: qHTS assay to identify small molecule antagonists of the androgen receptor (AR) signaling pathway using the MDA cell line (AID 743042; further: nearly all actives have a fitted effect of over 55% in size). Summed up: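 MDA-kb2 breast carcinoma cells carrying MMTV-luciferase (AR/GR responsive) were co-treated with compounds and the agonist R1881 for 16 h at 37C. Inhibition read as ONE-Glo luminescence; CellTiter-Fluor fluorescence measured in parallel for cytotoxicity.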

“And” between values parts separate entries of the source, which are not always exact repeats. Equal values may be shown once. A number with no mark means an inactive call. Results filed as inconclusive are left out. The source made the active and inactive calls. Unless noted, the call rests on the fitted dose curve; in most records, active means well fitted curve in the direction sought with a large enough effect in the repeat runs; inconclusive means weak or mixed curves; inactive means no such curve, though single readings can be large; an effect the other way counts as inactive or inconclusive.

Androgen receptor (Homo sapiens), sequence (P10275 whole entry, looked up): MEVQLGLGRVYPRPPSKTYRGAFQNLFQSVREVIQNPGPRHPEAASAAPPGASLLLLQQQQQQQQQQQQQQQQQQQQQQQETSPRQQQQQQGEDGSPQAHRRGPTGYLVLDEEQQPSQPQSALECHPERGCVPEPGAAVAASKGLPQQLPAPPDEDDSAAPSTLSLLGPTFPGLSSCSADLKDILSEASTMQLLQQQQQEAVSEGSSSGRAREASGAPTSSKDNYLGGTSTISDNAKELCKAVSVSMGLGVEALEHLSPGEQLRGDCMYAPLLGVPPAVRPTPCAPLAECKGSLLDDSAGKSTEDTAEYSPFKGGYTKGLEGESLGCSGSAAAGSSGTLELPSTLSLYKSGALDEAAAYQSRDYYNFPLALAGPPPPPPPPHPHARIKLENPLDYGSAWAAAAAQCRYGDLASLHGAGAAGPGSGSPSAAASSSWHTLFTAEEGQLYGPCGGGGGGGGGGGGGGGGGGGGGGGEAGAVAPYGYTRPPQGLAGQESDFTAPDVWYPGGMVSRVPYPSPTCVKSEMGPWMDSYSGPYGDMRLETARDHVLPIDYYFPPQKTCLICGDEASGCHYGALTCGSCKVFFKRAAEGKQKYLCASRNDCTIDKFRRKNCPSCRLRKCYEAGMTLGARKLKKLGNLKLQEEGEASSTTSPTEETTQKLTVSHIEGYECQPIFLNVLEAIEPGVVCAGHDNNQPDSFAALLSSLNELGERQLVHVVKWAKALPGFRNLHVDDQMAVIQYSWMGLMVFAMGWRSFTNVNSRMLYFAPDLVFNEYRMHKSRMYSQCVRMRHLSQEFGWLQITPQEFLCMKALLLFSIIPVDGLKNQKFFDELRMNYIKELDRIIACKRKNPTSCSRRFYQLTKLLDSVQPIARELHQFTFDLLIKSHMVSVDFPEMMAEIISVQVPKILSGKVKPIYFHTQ

With `CCCCN=C(N)N=C(N)N`, the outcome in experiment [1] and in experiment [2] was inactive. The Potency result in experiment [3] was “inactive”.
In the case of `COc1ccc2cc(CCC(C)=O)ccc2c1`, the compound was called inactive in experiment [1] and in experiment [2]. Also, the Potency entry in experiment [4], in experiment [5] and in experiment [3] was “inactive” in each case.
Take `CCCCCCCC(=O)N(C)C`: the outcome in [1] and in [2] was inactive. The Potency entry in experiment [4], in [5] and in experiment [3] was “inactive” in each case.
For `CC(C)(O)CCCC1=CCC(C=O)CC1` (stereo not drawn), the result in experiment [1] and in [2] was inactive. Also, the Potency in [4] was 65.2 µM (active). Further, in [3], the Potency result is “inactive”.
Regarding `CC(O)C(CO)C(C)O` (stereo not drawn), the Potency entry in experiment [6], in [4], in experiment [5] and in experiment [3] was “inactive” in each case. Also, the compound was called inactive in experiment [2], in experiment [7], in experiment [8], in experiment [9] and in experiment [10].
`CCCC(=O)OC`: the result in experiment [1], in [2] and in experiment [9] was inactive. For the same compound, the Potency result in experiment [4], in experiment [5] and in experiment [3] was “inactive” each time.
Take `C=CCN(CC=C)CC=C`: the compound was classed as inactive in experiment [1] and in experiment [2]. The Potency result in experiment [4], in experiment [5] and in experiment [3] was “inactive” each time.
On to `CCOC(=O)COc1ccc2c(C)c(CCN(CC)CC)c(=O)oc2c1Cl`, for which the outcome in experiment [1] and in experiment [2] was inactive.
As to `Cc1ccc2cccnc2c1`, the Potency result in experiment [6], in experiment [4], in experiment [5] and in experiment [3] was “inactive” throughout. The call in experiment [2], in [7], in experiment [8], in [9] and in [10] was inactive.
Take `CSC(=O)c1cccc2nnsc12`: the compound was classed as inactive in experiment [1], in experiment [2], in [7], in experiment [8], in experiment [9] and in experiment [10]. The Potency in experiment [4] is 21.7 µM (active).
Turning to `CCC(=O)OCCOc1ccccc1`, the Potency result in experiment [6], in experiment [4] and in experiment [5] was “inactive” in each case. Besides, the compound was classed as inactive in experiment [2] and in [9].
For the compound `C=C(C)C(=O)OCCOC1CC2CC1C1C=CCC21` (stereo not drawn), the outcome in experiment [1], in experiment [2] and in experiment [9] was inactive. Moreover, in [3], the Potency entry is “inactive”.
Regarding `COC(=O)/C=C(\C)CCC=C(C)C`, the result in experiment [1], in experiment [2] and in [9] was inactive. Besides, the Potency entry in experiment [3] is “inactive”.
With `CCNC(=O)C(C)OC(=O)Nc1ccccc1` (stereo not drawn), the compound was called inactive in experiment [1] and in experiment [2]. The Potency result in experiment [4] is “inactive”.
Take `O=C1Nc2ccccc2C1=O`: the call in [1], in [2] and in experiment [9] was inactive. Further, the Potency result in experiment [4], in experiment [5] and in experiment [3] was “inactive” in each case.
For `CN(C)c1ccncc1`, the outcome in experiment [1], in [2] and in experiment [9] was inactive. Moreover, in experiment [3], the Potency entry is “inactive”.
Take `C=CCN1CCc2nc(N)sc2CC1`: the Potency result in experiment [6], in [4], in [5] and in experiment [3] was “inactive” in each case. In addition, the result in [2], in [7], in experiment [8], in [9] and in experiment [10] was inactive.
Turning to `Cc1cccc(N)n1`, the compound was called inactive in [1], in experiment [2] and in [9]. Further, the Potency entry in [3] was “inactive”.
As to `O=Cc1ccccc1S(=O)(=O)O`, the compound was classed as inactive in experiment [1] and in experiment [2]. Besides, the Potency entry in [4], in experiment [5] and in experiment [3] was “inactive” throughout.
For `O=S(=O)(O)c1cc(I)c(O)c2ncccc12`, the compound was classed as inactive in experiment [1], in experiment [2] and in experiment [9]. For the same compound, in [3], the Potency entry is “inactive”.
On to `C[Si](C)(C)O[Si](O)(O)O`, for which the outcome in [1] and in experiment [2] was inactive. In addition, in experiment [4], the Potency was 61.1 µM (active). In addition, the Potency entry in experiment [3] is “inactive”.
`CC1=C(O)C(=O)CO1`: the compound was called inactive in [1], in experiment [2] and in [9]. The Potency result in experiment [4], in [5] and in experiment [3] was “inactive” in each case.
As for `O=C(O)COc1ccc2ccccc2c1`, the compound was classed as inactive in experiment [1], in experiment [2] and in experiment [9]. Also, the Potency result in experiment [4], in experiment [5] and in experiment [3] was “inactive” throughout.
For `Cc1cc(O)c(Cl)cc1C`, the Potency result in experiment [6], in [4], in experiment [5] and in experiment [3] was “inactive” throughout. In addition, the result in experiment [2] and in [9] was inactive.
Regarding `CC(C)OCCO`, the Potency entry in experiment [6], in experiment [4], in [5] and in [3] was “inactive” throughout.
On to `C=CC(=O)OCC[N+](C)(C)C`, for which the Potency result in [6], in experiment [4], in experiment [5] and in experiment [3] was “inactive” in each case. Moreover, the outcome in experiment [2] was inactive.
Turning to `C=CCON/C(CCC)=C1\C(=O)CC(C)(C)C(C(=O)OC)=C1O`, the Potency result in experiment [4], in experiment [5] and in experiment [3] was “inactive” each time. Moreover, the compound was called inactive in experiment [2] and in experiment [9].
Turning to `Cc1nc2ccc(Cl)cc2[nH]1`, the Potency entry in [6], in experiment [5] and in experiment [3] was “inactive” each time. The compound was called inactive in [2].
Consider `C=CC(=O)OCCOCCOCC`, for which the Potency entry in experiment [6], in experiment [4], in experiment [5] and in experiment [3] was “inactive” each time. For the same compound, the outcome in experiment [2] was inactive.
With `CCC(C)c1nccnc1OC` (stereo not drawn), the Potency result in experiment [4] and in [3] was “inactive” in each case. Also, the result in experiment [2] and in [9] was inactive.
Take `C[C@]12C=CC(=O)C=C1[C@@H](F)C[C@@H]1[C@@H]2[C@@H](O)C[C@@]2(C)[C@H]1CC[C@]2(O)C(=O)CO`: the Potency is 18.8 µM (active) in experiment [6]; 18.8 µM (active) in experiment [4]; 23.7 µM (active) and 26.6 µM (active) in experiment [5]. In addition, the compound was called inactive in [2] and in experiment [9]. Moreover, in [3], the Potency entry is “inactive”.
Turning to `CC(C)C[P+](C)(CC(C)C)CC(C)C`, the Potency entry in [6], in [4], in experiment [5] and in experiment [3] was “inactive” each time. Moreover, the compound was classed as inactive in experiment [2] and in [9].
With `O=P(O)(O)C(O)(Cc1cccnc1)P(=O)(O)O`, the Potency entry in experiment [6], in experiment [4], in experiment [5] and in [3] was “inactive” each time. In addition, the outcome in [2] and in [9] was inactive.
For `CCCCCCC(=O)c1ccccc1`, in experiment [6], the Potency result is “inactive”. The result in [2] and in experiment [9] was inactive.
Turning to `NNC(=O)CCCCC(=O)NN`, the Potency result in [4], in experiment [5] and in experiment [3] was “inactive” each time. In addition, the compound was classed as inactive in experiment [2] and in [9].
For `CCOCCOCCOC(C)=O`, the Potency entry in [6], in [4], in experiment [5] and in experiment [3] was “inactive” throughout. Moreover, in experiment [2], the call was inactive.
In the case of `C/C=C(\C)C=O`, the Potency entry in experiment [6], in experiment [4], in experiment [5] and in experiment [3] was “inactive” each time. Besides, the result in experiment [2] and in experiment [9] was inactive.
As to `COc1cnc(NS(=O)(=O)c2ccc(N)cc2)nc1`, the Potency entry in experiment [4] and in [3] was “inactive” in each case. In addition, the compound was classed as inactive in experiment [2] and in experiment [9].

The record behind these values is PubChem BioAssay (Tox21).
